The source of these data is PubChem BioAssay (NCI).

Each structure is given as a SMILES string. This is part of a sample that, as a whole, favours compounds with a hit. Of some 83,000 tested, about 20% had one in any assay.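 Testing used 96-well plates and a 48-hour single-concentration exposure. Example: -40 means 40% of the starting cells died.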 A number with no mark means an inactive call. Active and inactive are the calls of the source. The calls were made as follows: active = growth percent below 10; inactive = the rest.

Some test systems named below: HCT-15 colon; HT29 colon; SNB-19 CNS; U251 CNS; PC-3 prostate; SK-MEL-5 melanoma; UACC-62 melanoma; LOX IMVI melanoma; SK-MEL-28 melanoma; SK-MEL-2 melanoma; SN12C renal; UO-31 renal; TK-10 renal; ACHN renal; CAKI-1 renal; A498 renal; CCRF-CEM leukemia; MOLT-4 leukemia; EKVX NSCLC.
Experiment in all cases: NCI-60 one-dose screen, 48 h (100 = growth as untreated, 0 = no growth, -100 = all killed)
Holding throughout (conditions): 10 µM unless noted

For `CC1=CC(=O)CC(C)(C)[C@@]1(O)/C=C/[C@@H](C)O`, the growth with HCT-15 colon was 89.4%; in the experiment with HT29 colon, 112%; in the experiment with SNB-19 CNS it was 97.7%; in the experiment with U251 CNS it was 90.8%; in the experiment on PC-3 prostate it was 101%; in the experiment with SK-MEL-5 melanoma, 97.4%. Moreover, the growth in the experiment with UACC-62 melanoma was 99.7%; with LOX IMVI melanoma, 93.7%; with SK-MEL-28 melanoma, 108%; with SK-MEL-2 melanoma, 112%; with SN12C renal, 105%; in the experiment on UO-31 renal, 95.3%. Besides, the growth in the experiment on TK-10 renal was 108%; in the experiment with ACHN renal, 109%; in the experiment on CAKI-1 renal, 97.2%; in the experiment on A498 renal, 94.1%; with CCRF-CEM leukemia it was 104%; in the experiment with MOLT-4 leukemia, 108%.

Consider `CCOC(=O)c1cnc2cc(Cl)c(F)cc2c1Nc1cccc(NS(C)(=O)=O)c1`, for which the growth in the experiment on HCT-15 colon was 89.3%; with HT29 colon, 122%; in the experiment with SNB-19 CNS it was 93.9%; in the experiment on U251 CNS, 106%; with PC-3 prostate, 101%; with SK-MEL-5 melanoma, 98.3%. For the same molecule, the growth in the experiment with UACC-62 melanoma is 87.8%; in the experiment on LOX IMVI melanoma, 91.2%; in the experiment with SK-MEL-28 melanoma, 114%; with SK-MEL-2 melanoma, 113%; in the experiment on EKVX NSCLC, 90.8%; in the experiment with SN12C renal, 100%. Further, the growth with UO-31 renal was 73.3%; with TK-10 renal, 124%; in the experiment with ACHN renal it was 93.5%; with CAKI-1 renal, 86.2%; in the experiment on A498 renal it was 78.9%; with CCRF-CEM leukemia, 103%. Also, the growth in the experiment with MOLT-4 leukemia was 99.9%.

Take `O=[N+]([O-])c1cccc(-c2nc3sccn3c2-c2ccnc(NCCCNS(=O)(=O)c3ccc(F)cc3)n2)c1`: the growth in the experiment with HCT-15 colon was -3.76% (active); with HT29 colon, 18.4%; in the experiment on SNB-19 CNS, 29.3%; with U251 CNS it was 26.8%; in the experiment on PC-3 prostate, -3.27% (active); in the experiment with SK-MEL-5 melanoma it was -76.7% (active). In addition, the growth with UACC-62 melanoma was -45% (active); with SK-MEL-28 melanoma, -1.76% (active); in the experiment with SK-MEL-2 melanoma, -15.9% (active); with EKVX NSCLC it was 18.3%; in the experiment with SN12C renal, 10.6%; in the experiment with UO-31 renal, -26.8% (active). Further, the growth with TK-10 renal was 44.6%; with ACHN renal, 5.38% (active); with CAKI-1 renal, 9.79% (active); in the experiment with A498 renal, 29.7%; in the experiment on CCRF-CEM leukemia, 1.95% (active); in the experiment with MOLT-4 leukemia, -18.2% (active).

On to `COc1ccc(S(=O)(=O)NCCCNc2nccc(-c3c(-c4cccc(N)c4)nc4sccn34)n2)cc1`, for which the growth in the experiment on HCT-15 colon was 89.2%; with HT29 colon it was 59.7%; in the experiment on SNB-19 CNS, 110%; with U251 CNS, 106%; with PC-3 prostate, 81.4%; in the experiment with SK-MEL-5 melanoma it was 81.3%. Moreover, the growth in the experiment on UACC-62 melanoma is 53%; in the experiment on LOX IMVI melanoma, 96.4%; in the experiment on SK-MEL-28 melanoma, 93.1%; with SK-MEL-2 melanoma, 113%; with SN12C renal, 76.7%; with UO-31 renal, 76.4%. Also, the growth is 134% with TK-10 renal; 78.8% in the experiment on ACHN renal; 77.5% in the experiment with CAKI-1 renal; 91.2% in the experiment on A498 renal; 78.4% in the experiment on CCRF-CEM leukemia; 75.5% in the experiment with MOLT-4 leukemia.

Regarding `COc1ccc(-c2nn(-c3ccccc3)cc2/C=C/C(=O)OCc2cn(-c3ccc(F)c(Cl)c3)nn2)cc1`, the growth was 88.5% in the experiment with HCT-15 colon; 103% in the experiment with HT29 colon; 85% in the experiment with SNB-19 CNS; 101% in the experiment with U251 CNS; 60.5% in the experiment on PC-3 prostate; 83.3% in the experiment with SK-MEL-5 melanoma. The growth is 80% with UACC-62 melanoma; 78.9% with LOX IMVI melanoma; 115% in the experiment on SK-MEL-28 melanoma; 86.9% in the experiment with SK-MEL-2 melanoma; 101% with EKVX NSCLC; 80.1% in the experiment with SN12C renal. Besides, the growth with UO-31 renal was 43%; with TK-10 renal, 118%; with ACHN renal, 83.3%; in the experiment with CAKI-1 renal, 79.2%; with A498 renal, 77.3%; in the experiment on CCRF-CEM leukemia it was 101%. For the same molecule, the growth in the experiment on MOLT-4 leukemia is 71.2%.

As for `CCN(CC)CCCC(C)Nc1ccnc2c(OC)cccc12` (stereo unspecified), the growth in the experiment with HCT-15 colon is 120%; in the experiment with HT29 colon it was 107%; in the experiment on SNB-19 CNS, 113%; in the experiment on U251 CNS, 102%; in the experiment with PC-3 prostate, 104%; in the experiment with SK-MEL-5 melanoma, 111%. The growth was 114% in the experiment on UACC-62 melanoma; 119% in the experiment on SK-MEL-28 melanoma; 127% with SK-MEL-2 melanoma; 112% in the experiment with EKVX NSCLC; 101% with SN12C renal; 87.4% in the experiment on UO-31 renal. Also, the growth with TK-10 renal was 120%; in the experiment on ACHN renal, 122%; in the experiment on CAKI-1 renal it was 101%; in the experiment on A498 renal, 135%; with CCRF-CEM leukemia, 94.3%; with MOLT-4 leukemia it was 102%.

With `C/C(Cc1ccc(Cl)cc1)=C(\c1ccc(OCCN2CCCCCC2)cc1)c1ccc(OC(=O)C2CCCCC2)cc1`, the growth in the experiment on HCT-15 colon was 39%; in the experiment with HT29 colon it was 18.4%; in the experiment on SNB-19 CNS it was 77.6%; in the experiment with U251 CNS, 45%; with PC-3 prostate, 51.5%; in the experiment on SK-MEL-5 melanoma, 83.5%. The growth in the experiment on UACC-62 melanoma was 68.1%; in the experiment with LOX IMVI melanoma, 65.8%; in the experiment on SK-MEL-28 melanoma, 61.2%; with SK-MEL-2 melanoma it was 81.6%; with EKVX NSCLC it was 81%; in the experiment with SN12C renal it was 67%. The growth with TK-10 renal is 84.1%; in the experiment on ACHN renal, 87%; in the experiment on CAKI-1 renal, 80.8%; in the experiment with A498 renal, 82%; in the experiment with CCRF-CEM leukemia it was 55.3%; with MOLT-4 leukemia, 25.6%.

On to `CC(C)(C)n1cc(-c2ccnc(NCCNS(=O)(=O)c3ccccc3)c2)c(-c2cccc(O)c2)n1`, for which the growth in the experiment with HCT-15 colon was 9.17% (active); in the experiment with HT29 colon, 15.6%; in the experiment with SNB-19 CNS, 80.8%; in the experiment with U251 CNS it was 52%; in the experiment on PC-3 prostate, 41.5%; in the experiment on SK-MEL-5 melanoma, 23.2%. Moreover, the growth is 70.1% with UACC-62 melanoma; 20.4% with LOX IMVI melanoma; 60.4% with SK-MEL-28 melanoma; 68.8% with SK-MEL-2 melanoma; 63.4% with EKVX NSCLC; 71.8% in the experiment with SN12C renal. Moreover, the growth with TK-10 renal was 92%; in the experiment on ACHN renal, 67.1%; with CAKI-1 renal, 63.8%; in the experiment on A498 renal, 55.1%; with CCRF-CEM leukemia, 46.5%; in the experiment with MOLT-4 leukemia, 38.2%.
